Compounds with a hit are over-represented: about 4% of the library has one in this group of screens.
UGM FP inh: blocks M. tuberculosis UGM enzyme; P9WIQ1; purified UGM, fluorescence polarization probe displacement; inhibition, % at 10 µM; 0.06% of 320,000 active; AID 504406; in the data active = inhibition above about 10%, passing the limit was not always enough
Target sequence (P9WIQ1 whole entry, looked up): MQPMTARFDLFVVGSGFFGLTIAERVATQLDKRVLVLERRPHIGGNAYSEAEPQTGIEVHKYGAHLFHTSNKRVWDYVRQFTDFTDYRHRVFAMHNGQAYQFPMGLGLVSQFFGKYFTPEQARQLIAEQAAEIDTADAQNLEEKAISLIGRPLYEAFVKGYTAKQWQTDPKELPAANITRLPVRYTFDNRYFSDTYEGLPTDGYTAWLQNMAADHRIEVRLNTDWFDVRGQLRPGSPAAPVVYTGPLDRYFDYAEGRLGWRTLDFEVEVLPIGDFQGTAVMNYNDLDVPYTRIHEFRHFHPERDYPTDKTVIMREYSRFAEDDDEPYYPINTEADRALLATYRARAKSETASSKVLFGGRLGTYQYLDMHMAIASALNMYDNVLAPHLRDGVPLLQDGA
GDH-TPI counter: counter-screen for M. tuberculosis FBA inhibitors: GDH-TPI coupled enzymes. inhibition, % at 4.8 µM. 1.2% of 360,000 active. GDH-TPI coupled enzyme counterscreen, NADH absorbance; in the data active = inhibition above about 30%;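 also: 0% = DMSO wells and 100% = wells lacking the enzyme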
Rv3671c protease: inhibits the M. tuberculosis serine protease Rv3671c. inhibition, % at 5.96 µM. 0.048% of 320,000 active; in the data active = inhibition above about 38%;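 also: extracellular domain of Rv3671c used as enzyme; 0% = enzyme with DMSO and 100% = no enzyme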
Mtb bLac sens: beta-lactam sensitization of Mtb H37Rv; inhibition, % at 25 µM; M. tuberculosis H37Rv growth with meropenem, percent inhibition; 0.27% of 330,000 active; AID 434955;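 also: growth measured after seven days incubation then overnight dye step; 0% = bacteria only wells and 100% = bacteria with antibiotic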
RecA intein inh: Mtb RecA intein splicing inhibition; P9WHJ3; cell-free RecA intein splicing, fluorescence; inhibition, % (concentration not given with the values); 0.75% of 290,000 active; in the data active = inhibition above about 30%;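 also: 0% = vehicle wells and 100% = reference inhibitor control wells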
FBA Mtb inh: inhibits M. tuberculosis FBA enzyme | purified M. tuberculosis FBA, fluorescence read-out | P9WQA3 | inhibition, % at 1 µM | AID 588726 | 2.3% of 360,000 active; in the data active = inhibition above about 27%;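 also: 0% = vehicle and 100% = reference inhibitor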
GFP chromophore: counter-screen GFP chromophore formation inhibition; AID 434968; cell-free GFP chromophore formation, fluorescence; EC50, µM; shares compounds with RecA intein inh; 83% of 2,100 active
The depositor's hits bear a star; . = not tested or not shown; + = active, no number. Unless noted, no rule for the calls is given here.

SMILES	UGM FP inh	GDH-TPI counter	Rv3671c protease	Mtb bLac sens	RecA intein inh	FBA Mtb inh	GFP chromophore
COc1cc(OC)cc(-c2c(-c3cccs3)c3cc(-c4ccc(SC)cc4)ccc3n2C)c1	-1	9	-7	3	.	0	.
O=[N+]([O-])c1cccc(C2CC(c3ccccc3)=NN2c2ccccc2)c1 (stereo unspecified)	1	19	2	9	7	0	.
CC1(C)C=C(c2ccc(C(=O)O)s2)CC(C)(C)N1	4	-1	-12	-1	1	1	.
CC1=C(C(=O)NC2CCCc3c2cnn3-c2cc(F)cc(F)c2)OCCO1 (stereo unspecified)	2	1	-4	-2	1	2	.
O=C(Nc1ccccc1)NN(C(=O)CCl)c1ccccc1	-1	-2	2	86	68*	1	15*
CCCSc1cc(NCCOC(=O)CCC)c([N+](=O)[O-])c2nonc12	1	12	9	100	60*	-3	9.9*
Oc1ccc(O)c2c1C1c3ccccc3C2c2ccccc21	1	.	8	-1	44*	.	10*
Cc1cc(=O)n(C2CCS(=O)(=O)C2)[nH]1 (stereo unspecified)	3	-4	-216	-4	93*	2	3.8*
O=C(c1ccco1)N1CCN(C(=O)c2cc3ccccc3oc2=O)CC1	1	10	4	2	-1	2	.
c1ccc(Nc2ccccc2)cc1	3	-4	2	-1	-1	2	.
CCN=c1scc(-c2ccco2)n1/N=C/c1ccc(O)cc1	2	15	8	14	9	0	.
Cc1ccc(-c2nc3c(c(=O)[nH]c(=O)n3Cc3ccccc3)n2C)s1	0	.	-17	-10	1	.	.
Cc1[nH][nH]c(=O)c1C(c1cc([N+](=O)[O-])ccc1O)c1c(C)[nH][nH]c1=O	3	3	-17	-1	96*	-9	0.53*
Cc1ccc(S(=O)(=O)Nc2c(O)ccc3ccccc23)cc1	3	-5	-12	5	76*	2	3.1*
N#Cc1nc(-c2ccco2)oc1NCc1cccnc1	0	16	-2	12	2	23	.
COc1ccccc1-c1cc(C(F)(F)F)nc(S(=O)(=O)CCCC(=O)N2CCOCC2)n1	5	12	-9	94	48*	3	16*
CCCC(=O)NC(c1ccco1)c1cc(Cl)c2cccnc2c1O (stereo unspecified)	6	0	9	-1	2	0	.
COc1cccc(OC(=O)CSc2nnc(-c3ccccc3Br)o2)c1	2	9	0	-9	74*	1	26*
O=[N+]([O-])c1c(NCCCO)cc(Sc2nc3ccccc3s2)c2nonc12	5	9	-24	96	26	-14	.
OC(COC(c1ccc(Cl)cc1)c1ccc(Cl)cc1)CN1CCc2ccccc2C1 (stereo unspecified)	-1	-4	-4	100	30*	-1	>38
CCOC(=O)C1=C(C)NC2(O)c3ccccc3C(=O)C12O (stereo unspecified)	2	16	-49	-4	33*	0	28*
Cn1nc(C(C)(C)C)cc1C(=O)N1CCCCC1c1cc(C(=O)Nc2ccc(F)c(Cl)c2)no1 (stereo unspecified)	.	4	.	.	.	-3	.
CCOC(=O)c1c(C)oc2c1c1c(c3ccccc32)OCN(CCCC(=O)O)C1	0	-5	3	94	90*	1	20*
O=C(N/N=C/c1coc2ccc(Cl)cc2c1=O)c1ccc(O)cc1	3	-2	.	-6	38*	-1	32*
COc1cc(OC)cc(C(=O)Nc2cc(-c3cn4cccnc4n3)ccc2C)c1	.	11	3	0	-2	+	.
CCN1CCN(C(=O)C2CCC(=O)N(CCCN3CCCC3=O)C2)CC1 (stereo unspecified)	0	0	-1	-7	1	-1	.
Cc1cc(C)nc(NNS(=O)(=O)c2c(F)cc(F)cc2Br)n1	3	7	6	0	.	2	.
OCc1ccccc1SSc1ccccc1CO	-1	2	-2	30	-6	1	.
Cc1ccc(-c2cc(NC(=O)CCl)n(-c3ccccc3)n2)cc1	1	5	-4	100	73*	-2	33*
COCCn1c(SCC(=O)NC2CCCC2)nc2c(c1=O)SCC2	-1	24	-3	2	0	-3	.
